# Experimental data taken from PubChem BioAssay (NCATS).
# “And” between values parts separate entries of the source, which are not always exact repeats. Equal values may be shown once. Inconclusive results are not listed. For some assays here: Entries with a potency or affinity are not part of this list. The source made the active and inactive calls.
# Columns and labels:
# [1] = qHTS Assay for Identifying Gametocytocidal Compounds (AID 743244; active = well fitted curve in the direction sought with a large enough effect; an effect the other way counts as inactive or inconclusive;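 also: % is scaled to controls: 0 for no effect and ±100 for the full control effect; actives lower the fluorescent signal which means gametocytes are killed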); details: P. falciparum 3D7 stage III-V gametocytes, alamarBlue, 72 h; max response: stronger effect = lower value
# In short: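 Using 20,000 stage III–V 3D7 gametocytes per well, compounds were incubated 72 h under 37 °C/5% CO2. Viability was then assessed by 24 h alamarBlue reduction, measured fluorometrically at 525/598 nm.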
# [2] = Ebola virus entry assay, green fluorescence channel
# [3] = Ebola virus entry assay, blue channel fluorescence
# [4] = qHTS assay for small molecule agonists of the antioxidant response element (ARE) signaling pathway measured by Nrf2-dependant transcriptional activity (AID 720636; active = well fitted curve in the direction sought with a large enough effect in the repeat runs; an effect the other way counts as inactive or inconclusive; also: % of control where 0% means no effect)
# In short: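 ARE-luc HepG2 cells carrying an Nrf2-responsive luciferase reporter were plated in medium with 1% dialyzed FBS, left 6 hr at 37 C to attach, then exposed to compound for 16 hr. Luciferase luminescence was read after ONE-Glo addition.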
# [5] = qHTS assay for small molecule agonists of the antioxidant response element (ARE) signaling pathway measured by Nrf2-dependant transcriptional activity - cell viability counter screen (AID 720653; active = well fitted curve in the direction sought with a large enough effect in the repeat runs; an effect the other way counts as inactive or inconclusive; also: potency is read from the fitted curve at half-maximal effect; as to max response: % is scaled to controls: 0 for no effect and ±100 for the full control effect); details: ARE-bla HepG2 viability, CellTiter-Glo ATP luminescence, 16 h; max response: stronger effect = lower value
# In short: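 ARE-bla HepG2 cells treated with compounds for 16 h at 37C; this counter screen measures viability as intracellular ATP by CellTiter-Glo luminescence after 30 min at room temperature.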
# [6] = biological target: T1, Hexokinase-4 (Homo sapiens) + Glucokinase regulatory protein (Homo sapiens) (UniProt P35557+Q14397); assay: qHTS assay for inhibitors of recombinant human GCK-GKRP interaction: Diaphorase-coupled assay (AID 743205; active = well fitted curve in the direction sought with a large enough effect; an effect the other way counts as inactive or inconclusive)
# T1 sequence (P35557 whole entry, looked up): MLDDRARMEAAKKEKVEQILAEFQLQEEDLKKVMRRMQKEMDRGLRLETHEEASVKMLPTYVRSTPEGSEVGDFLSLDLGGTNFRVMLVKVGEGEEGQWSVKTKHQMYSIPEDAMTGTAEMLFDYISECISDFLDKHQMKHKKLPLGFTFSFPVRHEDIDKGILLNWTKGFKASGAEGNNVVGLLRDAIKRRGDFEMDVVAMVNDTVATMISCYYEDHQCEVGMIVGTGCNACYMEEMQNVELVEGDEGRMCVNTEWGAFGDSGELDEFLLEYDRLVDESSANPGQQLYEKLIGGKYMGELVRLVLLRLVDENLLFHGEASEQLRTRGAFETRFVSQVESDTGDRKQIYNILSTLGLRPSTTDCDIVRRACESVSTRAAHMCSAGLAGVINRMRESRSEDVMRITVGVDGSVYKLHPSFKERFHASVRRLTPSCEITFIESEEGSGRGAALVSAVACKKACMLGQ
# T1 sequence (Q14397 whole entry, looked up): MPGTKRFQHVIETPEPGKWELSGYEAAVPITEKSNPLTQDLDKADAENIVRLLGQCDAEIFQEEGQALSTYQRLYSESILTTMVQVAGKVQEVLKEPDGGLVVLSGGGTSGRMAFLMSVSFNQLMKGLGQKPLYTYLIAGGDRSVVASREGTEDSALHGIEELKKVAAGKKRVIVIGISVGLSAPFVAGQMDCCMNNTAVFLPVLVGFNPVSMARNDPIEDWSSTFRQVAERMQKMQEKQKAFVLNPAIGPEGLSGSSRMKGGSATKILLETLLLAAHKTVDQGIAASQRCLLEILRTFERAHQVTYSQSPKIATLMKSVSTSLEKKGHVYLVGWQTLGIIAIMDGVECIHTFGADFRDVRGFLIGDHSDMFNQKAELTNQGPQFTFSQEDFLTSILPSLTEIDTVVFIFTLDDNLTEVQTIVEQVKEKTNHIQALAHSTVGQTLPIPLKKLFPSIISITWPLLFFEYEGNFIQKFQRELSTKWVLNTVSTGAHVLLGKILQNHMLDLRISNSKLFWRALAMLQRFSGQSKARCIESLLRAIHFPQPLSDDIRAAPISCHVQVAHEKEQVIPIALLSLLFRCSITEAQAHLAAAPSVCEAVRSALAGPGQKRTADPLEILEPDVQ
# In short: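 Compounds pre-incubated 20 min with substrate, then 10 nM GST-GCK with 10 nM FLAG-GKRP added. GCK activity coupled via G6PDH and diaphorase to resorufin (5 mM glucose, 0.4 mM ATP, 0.15 mM NADP+, pH 7.6), read kinetically over 30 minutes at Ex 525/Em 590 nm.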
# [7] = biological target: T1, Hexokinase-4 (Homo sapiens) + Glucokinase regulatory protein (Homo sapiens); assay: qHTS assay for inhibitors of recombinant human GCK-GKRP interaction: ADP-Glo assay (AID 743206; active = well fitted curve in the direction sought with a large enough effect; an effect the other way counts as inactive or inconclusive;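 also: plate controls were DMSO plus enzyme for no effect and no enzyme for full effect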)
# In short: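 Pin-transferred compounds meet a 15 nM GST-GCK/15 nM FLAG-GKRP/2 uM S6P mix (dispense concentrations). ATP is then added to 0.4 mM final with 5 mM glucose, and the reaction runs 60 min at room temperature. ADP is quantified luminescently.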
# [8] = biological target: T1, Hexokinase-4 (Homo sapiens) + Glucokinase regulatory protein (Homo sapiens); assay: qHTS assay for inhibitors of recombinant human GCK-GKRP interaction: HTRF assay (AID 743207; active = well fitted curve in the direction sought with a large enough effect; an effect the other way counts as inactive or inconclusive;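 also: 0% = DMSO with GCK present and -100% = DMSO wells lacking GCK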)
# In short: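 HTRF binding of 5 nM GST-GCK and 5 nM FLAG-GKRP with 2 uM S6P in pH 7.1 Hepes buffer (MgCl2, KCl, DTT, Tween 20, BSA). Anti-FLAG XL665 and anti-GST donor added, 60 min at room temperature; 665/615 nm read, normalized to with- and without-GCK controls.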
# [9] = qHTS assay for cell viability of HEK293 cells (AID 743288; active = well fitted curve in the direction sought with a large enough effect; an effect the other way counts as inactive or inconclusive; also: potency is read from the fitted curve at half-maximal effect; nearly all actives have a fitted effect of over 50% in size); details: ATP luminescence (CellTiter-Glo), 18 h; max response: stronger effect = lower value
# In short: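 Steps: plate 2,000 parental HEK293 cells per well; incubate ≥5 h, 37 C; add compounds in DMSO; incubate 18 h, 37 C; add CellTiter-Glo; wait 30 min at room temperature; read luminescence.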
# [10] = qHTS for compounds that reverse cellular toxicity of Amyloid beta (A-beta) peptide in yeast: LOPAC Validation Assay (AID 720559; active = well fitted curve in the direction sought with a large enough effect; an effect the other way counts as inactive or inconclusive;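 also: plate controls were DMSO for no effect and equimolar ferric chloride plus clioquinol rescue for full effect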)
# In short: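 Yeast expressing toxic A-beta grown with pinned compounds at 30 C for 48 hr. Growth measured as absorbance at 600 nm; data normalized to DMSO and to an equimolar FeCl3/clioquinol mixture as positive control.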
# [11] = qHTS profiling of the MIPE4 collection as inhibitors of Plasmodium falciparum (3D7) proliferation (AID 743344);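 also: scaled between DMSO vehicle wells and 0.29 µM artemisinin as full inhibition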; details: P. falciparum 3D7 in erythrocytes, SYBR Green DNA fluorescence, 72 h; at 28.5 µM (top of the series) unless noted
# In short: (§1)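 Parasite DNA was quantified by SYBR Green I fluorescence (ex 485, em 535 nm) after overnight lysis in saponin/Triton buffer at room temperature. Cultures at 0.3% parasitemia and 2.5% hematocrit were first exposed to compound for 72 h at 37 C; signals were normalised to artemisinin (0.29 uM) and vehicle wells.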
# [12] = qHTS profiling of the MIPE4 collection as inhibitors of Plasmodium falciparum (DD2) proliferation (Rep 2) (AID 743346); details: P. falciparum Dd2 in erythrocytes, SYBR Green DNA, 72 h; at 28.5 µM (top of the series) unless noted
# In short: as §1
# [13] = qHTS profiling of the MIPE4 collection as inhibitors of Plasmodium falciparum (HB3) proliferation (AID 743347);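 also: plate controls were DMSO vehicle wells for no effect and artemisinin wells for full effect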; details: P. falciparum HB3 in erythrocytes, SYBR Green DNA, 72 h; at 28.5 µM (top of the series) unless noted
# In short: as §1
# [14] = qHTS profiling of the MIPE4 collection as inhibitors of Plasmodium falciparum (DD2) proliferation (AID 743345); details: P. falciparum Dd2 in erythrocytes, SYBR Green DNA, 72 h; at 28.5 µM (top of the series) unless noted
# In short: as §1
# [15] = qHTS assay for small molecule antagonists of the retinoid-related orphan receptor gamma (ROR-gamma) signaling pathway - cell viability counter screen (AID 720652; active = well fitted curve in the direction sought with a large enough effect in the repeat runs; an effect the other way counts as inactive or inconclusive;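 also: potency is read from the fitted curve at half-maximal effect; compound exposure lasted 16 hr before ATP read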)
# In short: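 Cytotoxicity counter screen: intracellular ATP (CellTiter-Glo luminescence) measured in the doxycycline-induced CHO RORE-luciferase reporter line after 16 hr compound exposure at 37 C, 5% CO2.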
# [16] = qHTS assay for cell viability of the p53RE-bla HCT-116 cell line (AID 743292; active = well fitted curve in the direction sought with a large enough effect; an effect the other way counts as inactive or inconclusive; also: % is scaled to controls: 0 for no effect and ±100 for the full control effect; nearly all actives have a fitted effect of over 55% in size)
# In short: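 CellSensor p53RE-bla HCT-116 cells, 4,000/well, preincubated 5 h at 37 C, then exposed to compounds in DMSO for 16 h at 37 C. Viability read as CellTiter-Glo luminescence (intracellular ATP) after 30 min at room temperature.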
# For efficacy in this document: 0% is about no effect.
smiles,measurement,setting,value
N[C@@H]1C[C@H]1c1ccccc1,max response,[1],21.9% (inactive)
same,efficacy,[2],-26.4% (inactive)
same,outcome,[3],inactive
COC(=O)[C@@H]1CC2=CC(=O)CC[C@]2(C)[C@@]23O[C@@H]2C[C@@]2(C)[C@@H](CC[C@@]24CCC(=O)O4)[C@H]13,efficacy,[2],-15.8% (inactive)
same,outcome,[3],inactive
CN(CCOc1ccc(CC2SC(=O)NC2=O)cc1)c1ccccn1 (stereo not given),efficacy,[2],-12.2% (inactive)
same,outcome,[3],inactive
CCC(C(N)=O)N1CCCC1=O (stereo not given),max response,[1],-7.9% (inactive)
same,efficacy,[2],-12.2% (inactive)
same,outcome,[3],inactive
COc1nc(N)nc2c1ncn2[C@@H]1O[C@H](CO)[C@@H](O)[C@@H]1O,efficacy,[2],-33.2% (inactive)
same,outcome,[3],inactive
O=c1[nH]c2ccccc2n1C1CCN(CCCC(c2ccc(F)cc2)c2ccc(F)cc2)CC1,Potency,[4],inactive
same,Potency,[5],50.1 µM (active)
same,outcome,[6],inactive
same,outcome,[7],inactive
same,outcome,[8],inactive
same,Potency,[9],50.1 µM (active)
same,efficacy,[2],-303% (inactive)
same,AC50,[3],11.2 µM (active)
O=c1[nH]cc(F)c(=O)[nH]1,outcome,[10],inactive
same,"parasite growth, % of DMSO control",[11],42.1%
same,"parasite growth, % of control (lower = inhibition)",[12],44.8%
same,"growth, % of control",[13],85.2%
same,efficacy,[2],26.1% (inactive)
same,outcome,[3],inactive
Cc1c(OCC(F)(F)F)ccnc1CS(=O)c1nc2ccccc2[nH]1 (stereo not given),outcome,[10],inactive
same,max response,[1],1.82% (inactive)
same,"parasite growth, % of DMSO control",[11],56.6%
same,"parasite growth remaining, % of DMSO control (lower = more inhibition)",[14],83.1%
same,"parasite growth, % of control (lower = inhibition)",[12],42.1%
same,"growth, % of control",[13],50.8%
same,efficacy,[2],18.5% (inactive)
same,outcome,[3],inactive
CC1OC(C)OC(C)O1 (stereo not given),max response,[1],-0.681% (inactive) and 11.3% (inactive)
same,efficacy,[2],12.6% (inactive)
same,outcome,[3],inactive
O=C(O)c1cn(C2CC2)c2cc(N3CCNCC3)c(F)cc2c1=O,efficacy,[2],-9.16% (inactive)
same,outcome,[3],inactive
N[C@@H](Cc1ccc(N(CCCl)CCCl)cc1)C(=O)O,Potency,[15],21.1 µM (active)
same,max response,[5],-3.2% (inactive) and -6.56% (inactive)
same,max response,[1],7.49% (inactive)
same,Potency,[9],50.1 µM (active)
same,Potency,[16],inactive
same,"parasite growth, % of DMSO control",[11],47.5%
same,"parasite growth remaining, % of DMSO control (lower = more inhibition)",[14],21.4%
same,"parasite growth, % of control (lower = inhibition)",[12],31.9%
same,"growth, % of control",[13],57.1%
same,efficacy,[2],12.7% (inactive)
same,outcome,[3],inactive
